In all, about 4,400 compounds went through this assay and about 390 (8.9%) showed an effect of 50% or more. This is one part of a sample in which strong results are shown more often than they occur.
What follows are compounds tested on Trypanosoma brucei (assay: DNDI: Inhibition of Human African Trypanosomiasis, SBRI 427, in vitro at 2 ug.mL-1).
Assay type: functional
COc1cc(-c2nc(CN3CCCCC3C)co2)cc(OC)c1OC (stereo not given) was tested, and the “% inhibition” value was -4%. With CSc1ccc(Oc2ncccc2/C(N)=N/O)cc1C the “% inhibition” value was 17%. For CCOc1ccccc1-c1nc(CN(C)Cc2ccccc2)co1, the “% inhibition” value was 4%. In the case of Cc1ccccc1-c1nc(CN2CCN(c3cccc(C(F)(F)F)c3)CC2)co1, the “% inhibition” value is reported as 14%. In the case of COc1ccc(-c2nc(CNCCCn3ccnc3)co2)cc1, the “% inhibition” value is reported as 6%. For Cc1ccc(/C(=N/O)N(C)Cc2ccco2)c(Oc2cc(Cl)ccc2Cl)n1, the “% inhibition” value was 13%. Cc1ccc2cccc(Oc3ccc(/C(=N/O)Nc4ccc(C(C)C)cc4)cn3)c2n1 was tested, and the “% inhibition” value was 8%. CCc1ccc(Oc2ncccc2/C(=N/O)n2ccnc2)cc1 was tested, and the “% inhibition” value was 3%. For CN(Cc1coc(-c2cccc3ccccc23)n1)C1CCCCC1, the “% inhibition” value was 82%. In the case of N/C(=N\O)c1cccnc1OCC1CCCCC1, the “% inhibition” value is reported as 13%. In the case of CCC(C)(C)N/C(=N\O)c1ccc(C)nc1Oc1ccc(F)c(F)c1, the “% inhibition” value is reported as 11%. Cc1cccc(CNCc2coc(-c3cccc(C)c3)n2)c1 was tested, and the “% inhibition” value was -10%. In the case of COc1ccc(N2CCN(Cc3coc(-c4ccccc4Cl)n3)CC2)cc1, the “% inhibition” value is reported as -8%. With Cc1cc(Oc2ccc(/C(=N/O)NCc3ccncc3)cn2)cc(C(C)C)c1 the “% inhibition” value was 3%. With C=CCN1CCN(/C(=N\O)c2ccc(C)nc2OCc2cccc(F)c2)CC1 the “% inhibition” value was 3%. CC1CCCN1/C(=N\O)c1cccnc1OCc1ccccc1F (stereo not given) was tested, and the “% inhibition” value was -5%. N#CCCN(Cc1coc(-c2ccc(F)cc2)n1)c1ccccc1 was tested, and the “% inhibition” value was -10%. O/N=C(/c1ccc(Oc2cccc3c2CCCC3)nc1)N1CCN(c2ccccc2)CC1 was tested, and the “% inhibition” value was 9%. With CC(C)c1ccc(Oc2ncccc2/C(N)=N/O)cc1 the “% inhibition” value was 16%. For O=C(c1ccco1)N1CCN(Cc2coc(-c3ccccc3F)n2)CC1, the “% inhibition” value was 4%. Cc1ccc(N2CCN(Cc3coc(-c4cccc(F)c4)n3)CC2)cc1C was tested, and the “% inhibition” value was -4%. For CCCCN(CCC#N)Cc1coc(-c2ccc(C(C)(C)C)cc2)n1, the “% inhibition” value was 3%. Clc1cccc(N2CCN(Cc3coc(-c4ccccc4Br)n3)CC2)c1 was tested, and the “% inhibition” value was 7%. With O/N=C(/c1cccnc1OCc1ccccc1F)N1CCCc2ccccc21 the “% inhibition” value was -20%. In the case of CC1CCC(C)N1/C(=N\O)c1ccc(Oc2ccc3ccccc3c2)nc1 (stereo not given), the “% inhibition” value is reported as 99%. COc1cccc(CN/C(=N\O)c2cccnc2OC2CCC2)c1 was tested, and the “% inhibition” value was -1%. For C#CCNCc1coc(-c2ccc(Cl)cc2Cl)n1, the “% inhibition” value was 3%. With CC1CCCCN1CCCNCc1coc(-c2ccccc2Br)n1 (stereo not given) the “% inhibition” value was 20%. For CC(C)(C)COc1ncccc1/C(=N/O)NCCN1CCOCC1, the “% inhibition” value was 6%. For Cc1ccc(-c2nc(CN3CCN(c4ccc(F)cc4)CC3)co2)cc1, the “% inhibition” value was 0%. With Cc1cccc(Oc2ncccc2/C(=N/O)N2CCC=N2)c1C the “% inhibition” value was 2%. Cc1cn(Cc2coc(-c3ccc(C(C)(C)C)cc3)n2)c(C)n1 was tested, and the “% inhibition” value was 58%. For Cc1ccc(CN/C(=N\O)c2ccc(Oc3cc(Cl)ccc3Cl)nc2)o1, the “% inhibition” value was 9%. Cc1cc(C)cc(CN/C(=N\O)c2cccnc2OCC(C)(C)C)c1 was tested, and the “% inhibition” value was -8%. In the case of Fc1cccc(-c2nc(CNCc3cccnc3)co2)c1, the “% inhibition” value is reported as 17%. With COc1ccccc1CN/C(=N\O)c1ccc(C)nc1Oc1ccc(C)cc1OC the “% inhibition” value was 11%. With CCCC(CCC)NCc1coc(-c2ccc(O)cc2)n1 the “% inhibition” value was 14%. With COc1cc(C)ccc1Oc1nc(C)ccc1/C(=N/O)NCC(C)C the “% inhibition” value was 100%. Cc1ccc(/C(=N/O)NCc2cccs2)c(Oc2cc(Cl)ccc2Cl)n1 was tested, and the “% inhibition” value was 16%. With CCN(CCC#N)Cc1coc(-c2cc(OC)c(OC)c(OC)c2)n1 the “% inhibition” value was -11%. In the case of Cc1cc(Oc2ccc(/C(=N/O)n3ccnc3)cn2)cc(C(C)C)c1, the “% inhibition” value is reported as 1%. With COc1cc(-c2nc(CN3CCCc4ccccc43)co2)cc(OC)c1OC the “% inhibition” value was 6%. CC(C)c1ccc(COc2ncccc2/C(=N/O)NC2CCCC2)cc1 was tested, and the “% inhibition” value was 21%. In the case of CCN(CC)c1cccc(Oc2ncccc2/C(=N/O)NC2CC(C)CC(C)(C)C2)c1 (stereo not given), the “% inhibition” value is reported as -6%. In the case of N#CCCN(Cc1coc(-c2ccc(Br)cc2)n1)CC1CCCO1 (stereo not given), the “% inhibition” value is reported as 11%. For CCOc1ccc(-c2nc(CN3CCN(c4cccc(Cl)c4)CC3)co2)cc1, the “% inhibition” value was -2%. For Cc1cc(NCc2coc(-c3ccc(Cl)cc3Cl)n2)n(-c2ccccc2)n1, the “% inhibition” value was -4%. In the case of O/N=C(\NCc1c(F)cccc1F)c1cccnc1OC1CCC1, the “% inhibition” value is reported as 10%. Cc1cc(C)cc(Oc2ccc(/C(=N/O)Nc3ccccc3)cn2)c1 was tested, and the “% inhibition” value was 0%. For COc1cccc(N2CCN(Cc3coc(-c4ccc(Cl)cc4Cl)n3)CC2)c1, the “% inhibition” value was 10%. Cc1ccc(CN/C(=N\O)c2ccnc(Oc3cccc4c3CCCC4)c2)o1 was tested, and the “% inhibition” value was 40%. For Cc1ccc(/C(=N/O)NCc2cc(F)cc(F)c2)c(Oc2cc(Cl)ccc2Cl)n1, the “% inhibition” value was 76%. For CCCC(C)NCc1coc(-c2ccccc2Br)n1 (stereo not given), the “% inhibition” value was -7%. With Cc1cccc(-c2nc(Cn3ccnc3)co2)c1 the “% inhibition” value was 15%. For O/N=C(\NC1CCC1)c1ccc(Oc2ccc3oc4ccccc4c3c2)nc1, the “% inhibition” value was 94%. With Cc1cc(C)cc(Oc2nc(C)ccc2/C(=N/O)NCCN2CCOCC2)c1 the “% inhibition” value was 15%. In the case of COc1ccc(Oc2cc(/C(=N/O)NC3CCCCC3)ccn2)cc1, the “% inhibition” value is reported as 100%. In the case of Cc1ccc(-c2nc(Cn3ccnc3C(C)C)co2)cc1, the “% inhibition” value is reported as 39%. For CCCN(CC1CC1)/C(=N\O)c1ccc(C)nc1Oc1cccc(C)c1, the “% inhibition” value was -4%. In the case of Cc1ccc(/C(=N/O)NC(C)C)c(OCc2ccccn2)n1, the “% inhibition” value is reported as 11%. For Cc1ccccc1CN/C(=N\O)c1cccnc1Oc1ccc(C(C)C)cc1, the “% inhibition” value was 99%. CCOc1ccccc1-c1nc(Cn2cc(C)nc2C)co1 was tested, and the “% inhibition” value was 7%. In the case of CC1CC(N/C(=N\O)c2ccc(Oc3ccc4ccccc4c3)nc2)CC(C)(C)C1 (stereo not given), the “% inhibition” value is reported as 4%. COCCN(CCOC)Cc1coc(-c2ccc(Cl)cc2Cl)n1 was tested, and the “% inhibition” value was 6%. In the case of CCOc1ccc(Oc2cc(/C(=N/O)NC3CCC(C)CC3)ccn2)cc1 (stereo not given), the “% inhibition” value is reported as 25%. In the case of CCc1ccc(Oc2ccc(/C(N)=N/O)cn2)cc1, the “% inhibition” value is reported as 20%. With Cc1ccc(Oc2ncccc2/C(=N/O)NC2CCC(C)CC2)c2c1CCC2 (stereo not given) the “% inhibition” value was 100%. O/N=C(\NCc1ccncc1)c1ccnc(Oc2ccc(Cl)cc2)c1 was tested, and the “% inhibition” value was 20%. CCOc1ccccc1CNCc1coc(-c2ccc(OC)cc2)n1 was tested, and the “% inhibition” value was -13%. With Fc1cccc(-c2nc(CNC3CCc4ccccc43)co2)c1 (stereo not given) the “% inhibition” value was 13%. In the case of O/N=C(/c1ccnc(Oc2cccc3cnccc23)c1)N1CCN(c2ccccc2)CC1, the “% inhibition” value is reported as 7%. Cc1ccc2cccc(Oc3ccc(/C(=N/O)NC4CCCCC4)cn3)c2n1 was tested, and the “% inhibition” value was 99%. c1ccc2c(-c3nc(CNCCCn4ccnc4)co3)cccc2c1 was tested, and the “% inhibition” value was 54%. With CCOC(=O)c1cn(Cc2coc(-c3ccc(OCC)cc3)n2)nc1C(F)(F)F the “% inhibition” value was -15%. With CC(C)c1nccn1Cc1coc(-c2ccc(C(F)(F)F)cc2)n1 the “% inhibition” value was -2%. c1ccc(-c2nc(CN3CCN(C4CCCCC4)CC3)co2)cc1 was tested, and the “% inhibition” value was -4%. In the case of Cc1ccc(-c2nc(CN(Cc3ccccn3)Cc3ccccn3)co2)cc1, the “% inhibition” value is reported as 83%. c1coc(-c2nc(CNC3CCc4ccccc43)co2)c1 (stereo not given) was tested, and the “% inhibition” value was 17%. For O/N=C(/c1ccnc(Oc2cccc(F)c2)c1)N1CCCCCC1, the “% inhibition” value was 3%. COc1ccccc1CN/C(=N\O)c1ccc(C)nc1Oc1ccc(C)cc1C was tested, and the “% inhibition” value was 40%. Cc1ccc(/C(=N/O)NC(C)C)c(Oc2ccc(F)c(F)c2)n1 was tested, and the “% inhibition” value was 4%. With CCCCCCC(C)NCc1coc(-c2ccccc2Br)n1 (stereo not given) the “% inhibition” value was 28%. For Cc1ccc(/C(=N/O)NC2CCCCC2)c(OCc2cccc(F)c2)n1, the “% inhibition” value was -9%. COc1cc(C)ccc1Oc1nc(C)ccc1/C(=N/O)NCC(C)(C)C was tested, and the “% inhibition” value was 99%. In the case of O/N=C(\NC1CCCC1)c1cccnc1Oc1c(F)cccc1F, the “% inhibition” value is reported as 100%. With c1coc(-c2nc(CNC3CCCCC3)co2)c1 the “% inhibition” value was 6%. For CC(C)c1ccc(N/C(=N\O)c2ccnc(Oc3ccc(F)c(F)c3)c2)cc1, the “% inhibition” value was 22%. In the case of COCCN/C(=N\O)c1ccnc(Oc2cccc(C(C)C)c2)c1, the “% inhibition” value is reported as 4%. CC(C)c1cccc(Oc2cc(/C(=N/O)NCc3ccncc3)ccn2)c1 was tested, and the “% inhibition” value was 10%. With COc1ccc(CCN(C)Cc2coc(-c3cc(OC)c(OC)c(OC)c3)n2)cc1OC the “% inhibition” value was 9%. In the case of CCc1ccc(Oc2ccc(/C(=N/O)N3CCCCC3)cn2)cc1, the “% inhibition” value is reported as 68%. In the case of O/N=C(\NCC1CC1)c1cccnc1OCc1ccccc1, the “% inhibition” value is reported as 99%. Cc1cccc(Oc2nc(C)ccc2/C(=N/O)NC2CCCC2)c1 was tested, and the “% inhibition” value was 11%. With CC1CC(C)CN(/C(=N\O)c2ccnc(Oc3ccc(Cl)cc3)c2)C1 (stereo not given) the “% inhibition” value was 67%. COc1cc(-c2nc(CN3CCN(C)CC3)co2)cc(OC)c1OC was tested, and the “% inhibition” value was -2%. O/N=C(\NC1CCCC1)c1ccnc(Oc2cc(Cl)ccc2Cl)c1 was tested, and the “% inhibition” value was 94%. CCc1ccc(Oc2ccc(/C(=N/O)Nc3ccccc3)cn2)cc1 was tested, and the “% inhibition” value was 17%. COc1ccc(-c2nc(CN3C(C)C=CC3C)co2)cc1 (stereo not given) was tested, and the “% inhibition” value was 1%. For COC(=O)C1CCN(/C(=N\O)c2ccc(C)nc2Oc2ccc3ccccc3c2)CC1, the “% inhibition” value was 19%. In the case of Clc1ccccc1-c1nc(CNCCN2CCOCC2)co1, the “% inhibition” value is reported as 2%. With c1ccc2c(-c3nc(CNCCN4CCCCC4)co3)cccc2c1 the “% inhibition” value was 14%. In the case of COc1ccc(CNCc2coc(-c3ccc(C(F)(F)F)cc3)n2)c(OC)c1, the “% inhibition” value is reported as 11%. For Clc1cccc(N2CCN(Cc3coc(-c4ccco4)n3)CC2)c1, the “% inhibition” value was 10%. In the case of Cc1ccc(Oc2nc(C)ccc2/C(=N/O)NCC(C)(C)C)c(C)c1, the “% inhibition” value is reported as 11%. O/N=C(\Nc1ccon1)c1ccc(Oc2cccc3cccnc23)nc1 was tested, and the “% inhibition” value was 13%. With COc1ccc(Oc2ncccc2/C(=N/O)NCC2CC2)cc1 the “% inhibition” value was 99%. Cc1ccc(/C(=N/O)NCc2ccco2)c(Oc2ccc(F)cc2)n1 was tested, and the “% inhibition” value was 22%. For COc1ccc(-c2nc(CN3CCCCCC3)co2)cc1, the “% inhibition” value was 18%. For Cc1ccc(/C(=N/O)N(C)Cc2cccnc2)c(OCc2ccccc2F)n1, the “% inhibition” value was 0%. For Cc1ccc(-c2nc(CN3CCN(c4cc(C)nc5ccccc45)CC3)co2)cc1, the “% inhibition” value was 12%.
